# High-throughput results (PubChem)
# GSTO1 counter – inhibitors of recombinant GSTO1, primary screen, counter-screen for RBBP9 inhibitor project, biochemical, fluorescence polarization. Glutathione S-transferase omega-1 (Homo sapiens), P78417. activity-based probe fluorescence polarization. inhibition, % at 5.96 µM. 300,000 tested, 1.1% active;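 active means inhibition above the campaign mean inhibition plus 3 SD, cut at about 35% in these data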;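 further: 0% = GSTO1-1 with DMSO and 100% = wells lacking GSTO1-1 enzyme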
# Target sequence (P78417 whole entry, looked up): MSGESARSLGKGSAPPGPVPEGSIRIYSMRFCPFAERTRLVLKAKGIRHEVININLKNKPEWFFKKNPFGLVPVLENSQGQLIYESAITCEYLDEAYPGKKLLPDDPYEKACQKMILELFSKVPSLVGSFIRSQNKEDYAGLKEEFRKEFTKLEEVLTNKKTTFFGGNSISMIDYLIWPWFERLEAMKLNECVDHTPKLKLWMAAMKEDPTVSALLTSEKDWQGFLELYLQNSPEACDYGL
# LYPLA1 inh – LYPLA1 inhibitors, primary screen, counter-screen for PME1 inhibitor project, biochemical, fluorescence polarization, FP-Rh probe ABPP; Acyl-protein thioesterase 1 (Homo sapiens), O75608; recombinant LYPLA1; inhibition, % at 5.9 µM; 320,000 tested, 0.16% active;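 active means inhibition above the mean of all tested compounds plus 3 SD, set per campaign, cut at about 14% in these data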;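 further: inhibitors block serine hydrolase probe labeling of LYPLA1 so polarization falls; 0% = enzyme with DMSO and 100% = wells lacking LYPLA1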
# Target sequence (O75608 whole entry, looked up): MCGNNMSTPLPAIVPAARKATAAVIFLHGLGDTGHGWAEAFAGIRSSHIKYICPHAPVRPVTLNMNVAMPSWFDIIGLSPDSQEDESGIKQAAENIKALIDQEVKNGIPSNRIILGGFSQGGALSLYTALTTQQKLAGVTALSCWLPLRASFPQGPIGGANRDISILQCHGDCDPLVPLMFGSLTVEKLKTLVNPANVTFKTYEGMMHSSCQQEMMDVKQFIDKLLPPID
# PAD4 inh – human PAD4 inhibitors, primary screen, biochemical, fluorescence polarization, 1536-well format. 330,000 tested, 0.41% active. inhibition, % at 6.36 µM. Protein-arginine deiminase type-4 (Homo sapiens), Q9UM07. recombinant PAD4, RCA probe fluorescence polarization;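 active means percent inhibition above a cutoff equal to the mean of all tested compounds plus 3 SD, cut at about 15% in these data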;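 further: 0% = PAD4 with RCA probe and DMSO and 100% = probe without PAD4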
# Fam108B inh – mouse Fam108B serine hydrolase inhibitors, primary screen, counter-screen for RBBP9 inhibitor project, biochemical, fluorescence polarization; inhibition, % at 9.51 µM; recombinant Fam108B, FP-Rh probe fluorescence polarization; 300,000 tested, 0.33% active; AID 1947, 2009;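 active means inhibition above the screen mean inhibition plus 3 SD, computed separately per campaign, cut at about 18% in these data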;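 further: inhibitors lower polarization as less probe binds the enzyme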
# PME-1 inh – PME-1 inhibitors via competitive probe labeling, primary screen, biochemical, fluorescence polarization, FP-Rh probe, HTS. inhibition, % at 5.9 µM. 320,000 tested, 0.53% active. recombinant PME-1;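 active means inhibition above the campaign mean of all compounds plus 3 SD, cut at about 26% in these data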;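 further: competitive labeling of PME-1 active site by serine hydrolase directed probe; 0% = PME-1 with DMSO and 100% = wells lacking PME-1 enzyme; inhibitors block probe labeling so polarization falls and inhibition rises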
# LYPLA2 counter – LYPLA2 inhibitors, primary screen, counter-screen for PME1 inhibitor project, biochemical, fluorescence polarization, FP-Rh probe ABPP. inhibition, % at 5.9 µM. 320,000 tested, 0.38% active. AID 2177, 2009. recombinant LYPLA2;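 active means inhibition above the screen-wide mean plus 3 SD, limit set per campaign, cut at about 26% in these data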;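 further: 0% = LYPLA2 with DMSO and 100% = wells lacking LYPLA2 enzyme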
# Target sequence (O95372 whole entry, looked up): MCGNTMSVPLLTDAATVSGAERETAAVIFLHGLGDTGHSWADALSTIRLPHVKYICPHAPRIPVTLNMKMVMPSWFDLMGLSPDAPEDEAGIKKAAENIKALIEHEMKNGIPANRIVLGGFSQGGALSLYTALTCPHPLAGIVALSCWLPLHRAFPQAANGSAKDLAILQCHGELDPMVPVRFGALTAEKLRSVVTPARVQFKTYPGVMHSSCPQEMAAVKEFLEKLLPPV
# LYPLA2 conf – LYPLA2 inhibitors, retest, confirmation, counter-screen for PME1 inhibitor project, biochemical, fluorescence polarization, FP-Rh probe ABPP | shares compounds with LYPLA2 counter | recombinant LYPLA2 | inhibition, % at 5.9 µM | 1,100 tested, 72% active;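 active means mean inhibition across replicates above the hit cutoff set in the primary screen, cut at about 26% in these data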;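 further: blocked labeling of the enzyme by serine hydrolase FP-Rh probe lowers polarization; 0% = enzyme with DMSO and 100% = wells lacking LYPLA2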
# LYPLA2 gel ABPP – LYPLA2 inhibitors in proteome, late-stage follow-up, gel-based competitive ABPP, fluorescence, assay provider; 150 tested, 30% active; rhLYPLA2 in mouse brain proteome, gel ABPP FP-Rh; AID 652029, 2013; inhibition, % at 20 µM; shares compounds with LYPLA2 counter;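 active means inhibition of LYPLA2 enzyme probe labeling above about 50%, limit read from the data; inactive means inhibition below that limit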;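 further: loss of FP-Rh probe labeling of the LYPLA2 gel band measured as band density; 0% = DMSO only control band and 100% = blank gel background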
# * hit, by the source's call; · = no result shown. Sampled rows, rich in hits. Any-hit rate of the full collection: about 1.8%.
SMILES,GSTO1 counter,LYPLA1 inh,PAD4 inh,Fam108B inh,PME-1 inh,LYPLA2 counter,LYPLA2 conf,others
CC(C)(Oc1ccc(Cl)cc1)C(=O)NC1=NN(c2ccccc2)C(=O)C1,18.7,2.6,-9.1,6.9,6.4,9.2,·,
CC(C)(C)OC(=O)N1CCC(NC(=O)c2[nH]cnc2C(=O)Nc2cccc(Cl)c2)CC1,·,0.9,1.1,·,-6.5,1.3,·,
O=[N+]([O-])c1ccccc1-c1nc(-c2ccc(Br)o2)no1,0.2,0.1,-5.6,-1.4,2.5,31.9*,29.4*,
COc1ccc(C(=O)NC(=S)Nc2cccnc2)cc1[N+](=O)[O-],2.3,7.6,6.5,5.5,5.0,28.0*,27.8*,
CC(C)c1ccc2c(c1)C(c1ccc(N3CCOCC3)cc1)=NNC(c1cccs1)=N2,7.5,0.4,0.6,4.1,-1.4,2.3,·,
O=C1NC(c2ccc(Cl)cc2)=COc2ccccc21,-13.6,2.0,-1.6,-0.4,7.6,36.4*,29.5*,
CC(=O)c1ccc(OCc2cc(C(=O)NC(C)c3cnn(C)c3)no2)cc1 (stereo unspecified),6.5,5.0,1.2,-0.3,-3.4,29.7*,21.5,
CO/N=C/c1ccc(N2CCN(C(=O)c3cccc(C(F)(F)F)c3)CC2)c([N+](=O)[O-])c1,1.9,5.0,0.4,-3.4,0.4,87.5*,85.5*,
O=C(c1ccncc1)c1ccc(N2CCN(C3CC(=O)N(Cc4ccccc4)C3=O)CC2)cc1 (stereo unspecified),7.6,5.6,-1.3,0.7,-6.9,27.7*,23.5,
CCN(CC(=O)NCc1cccs1)C(=O)c1cc(S(=O)(=O)N2CCOCC2)ccc1C,-3.8,-4.4,0.0,2.1,4.3,28.7*,-1.9,
O=C(c1cc([N+](=O)[O-])ccc1N1CCCC1)N1CCCCC1,-1.1,-0.3,-2.2,-3.4,-7.1,-3.1,·,
COc1ccc(-c2noc(CN3CCN(c4ccccc4)CC3)n2)cc1,-6.4,1.0,-3.5,1.5,-0.8,-3.3,·,
COc1ccc(CCNC(=O)COc2ccc(-c3ccccc3)cc2)cc1OC,1.4,-0.1,3.2,7.5,-1.2,29.6*,31.1*,
O=[N+]([O-])c1ccccc1/C=C\C=N\N1CCN(c2ccccc2)CC1,6.3,9.5,-4.7,0.7,-4.3,40.0*,36.1*,
Cc1cccc(C)c1NC(=O)C1CCCN1S(=O)(=O)c1ccc2c(c1)n(C)c(=O)c(=O)n2C (stereo unspecified),2.2,5.3,-1.5,2.5,-3.3,0.2,·,
CCN(CC(=O)Nc1ccc2c(c1)OCCO2)C(=O)/C=C/c1ccc([N+](=O)[O-])cc1,·,-2.0,-1.0,·,1.9,-0.2,·,
Cc1ccc(OCCOC(=O)c2cc(S(=O)(=O)N3CCCCC3)ccc2N2CCOCC2)cc1,·,-0.8,5.7,·,8.1,28.9*,31.1*,
CC(COc1ccc(/C=C/c2ccccc2)cc1)[N+](C)(C)C (stereo unspecified),6.7,3.6,3.7,4.9,0.8,5.4,·,
COc1ccc(NC(=O)N(C)C[C@H]2Oc3ccc(NC(=O)CCN4CCOCC4)cc3C(=O)N([C@H](C)CO)C[C@@H]2C)cc1,·,·,-0.2,·,·,·,·,
C=CCn1c(=O)c2ccccc2n2c(SCC(=O)NCCc3ccccc3)nnc12,-6.0,-2.7,2.0,5.2,3.5,2.3,·,
NS(=O)(=O)c1ccc(N=Nc2c(=O)[nH]n3c(=O)c4c([nH]c23)CCCC4)cc1,-3.1,-0.5,0.4,6.6,6.8,-6.1,·,
Cc1cc(C)c(Cn2cnc3ccccc32)c(C)c1,11.7,4.5,0.5,3.0,3.7,-0.2,·,
CCN(CC)c1ccc(NC(=O)C2=CC=CN3CCS(=O)(=O)N=C23)cc1,·,2.9,-6.0,·,0.1,-3.2,·,
CS(=O)(=O)N(CC(=O)NCC1CCCO1)c1cc(Cl)ccc1Cl (stereo unspecified),-5.9,-0.8,-4.6,2.0,0.3,-2.1,·,
CNc1oc(-c2ccccc2Cl)nc1C#N,0.4,3.3,-3.0,1.7,-3.5,0.5,·,
SMILES,GSTO1 counter,LYPLA1 inh,PAD4 inh,Fam108B inh,PME-1 inh,LYPLA2 counter,LYPLA2 conf,others
CC(C)C[C@H](NS(=O)(=O)c1ccc(Br)cc1)C(=O)O,1.5,1.2,6.1,-4.3,-8.2,-0.4,·,
COc1ccc(C2=NOC(COc3ccc4c(C)cc(=O)oc4c3)C2)c(OC)c1 (stereo unspecified),-1.7,2.1,0.1,3.2,-7.3,28.1*,23.8,
COc1ccc(N2CCN(CCC(=O)c3ccc4ccccc4c3)CC2)cc1,-14.3,8.0,1.1,0.8,-2.9,28.6*,26.5*,
CCCCn1c(N)c(N(CC(C)C)C(=O)c2cc(-c3ccco3)nc3ccccc23)c(=O)[nH]c1=O,14.5,-1.8,-3.0,2.4,2.4,11.3,·,
C=CCN1C(=S)N[C@@H]2CS(=O)(=O)C[C@@H]21,6.0,-0.1,3.5,1.3,0.7,3.6,·,
O=C(COc1ccc2ccccc2c1)Nc1cccc(C(=O)Nc2ccccc2C(=O)O)c1,-75.8,-19.9,-8.4,-20.1,-80.2,-30.7,·,
NC(=O)c1nn(-c2ccccc2)nc1NC(=O)CN1CCOCC1,0.5,4.1,0.2,-0.9,-6.5,-2.9,·,
COc1ccc(N(CCOc2ccccc2)S(=O)(=O)c2ccccc2)cc1,·,-0.8,-0.8,·,-0.6,1.4,·,
COc1ccc(N2CCN(C(=O)c3ccc(-n4nc(C)cc4C)cc3)CC2)cc1,-0.1,-1.9,1.6,-3.4,-1.6,40.9*,39.2*,
CC(=O)c1ccc(N2CCN(C(=O)c3noc4c3CSc3ccccc3-4)CC2)cc1,0.4,6.1,-3.7,0.8,0.2,44.5*,17.0,
Nn1c(-c2ccc(F)cc2)nc2ccccc2c1=O,1.3,1.6,-1.9,1.2,-2.1,-0.8,·,
O=C1N[C@@H](Cc2cn(S(=O)(=O)c3c(F)c(F)c(F)c(F)c3F)c3ccccc23)C(=O)N[C@H]1Cc1ccccc1,-8.6,-3.9,5.3,-10.4,-10.1,-7.0,·,
